Compounds without any hit were thinned out: in the full panel of roughly 83,000, 20% have a hit.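 Method: cells in 96-well plates; compound added at one concentration; 48 h incubation; percent growth measured; values under 10 scored active.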 A number with no mark means an inactive call. Calls of active or inactive are those of the source.
Each compound was assayed on HL-60(TB) leukemia (assay: NCI-60 one-dose screen, 48 h (100 = growth as untreated, 0 = no growth, -100 = all killed)). Conditions: 10 µM unless noted.

Row | Structure (SMILES) | growth
1 | O=C(Nc1ncc(Cc2ccccc2)s1)c1ccc2c(c1)OCCCO2 | 11.8%
2 | CCOC(=O)c1c(C)nc2ccccc2c1/C=C/c1ccc(OC)cc1 | 83.3%
3 | CCN(CC)CCCC(C)Nc1cnc(C(=O)Nc2cccc3ccc(OC)nc23)cn1 (stereo not drawn) | 72.4%
4 | C=C1C(=O)O[C@H]2[C@H]1CC/C(COC(=O)c1ccc3ccccc3c1)=C\CC[C@@]1(C)O[C@@H]21 | -53.5% (active)
5 | Clc1nn2c(Cn3cnc4c(NCc5ccccc5)ncnc43)nnc2c2ccccc12 | 23%
6 | COc1cc(NC(=O)c2cccc(-c3cc(=O)c4c(O)c(OC)c(OC)cc4o3)c2)cc(OC)c1OC | 78%
7 | CCCCOc1ccc(NC(=O)Nc2nnc(C)s2)cc1 | 80.7%
8 | Cc1ccc(/C=C2\COc3ccc(O)c(O)c3C2=O)cc1 | -15% (active)
9 | CC(=O)N(C)c1ccc(Nc2ccc(Nc3ccc(N(C)C(C)=O)cc3)c3c2C(=O)c2ccccc2C3=O)cc1 | 77%
10 | [2H]C1([2H])NC([2H])([2H])C([2H])([2H])N(c2ccc(Nc3ncc4cc(C(=O)N(C)C)n(C5CCCC5)c4n3)nc2)C1([2H])[2H] | 22.7%
11 | COc1cc(OC)cc(C2C3=C(COC3=O)Nc3cc(OC)ccc32)c1 (stereo not drawn) | 1.71% (active)
12 | CC(C)C1C2=C(NCCN1C(=O)c1ccncc1)C(C)(C)N(Cc1ccccc1)C2=O (stereo not drawn) | 87.3%
13 | O=C(/C=C(O)/C=C/c1cccc2[nH]ccc12)/C=C/c1cccc2[nH]ccc12 | 39.4%

— PubChem BioAssay (NCI)
